# esBAF inh: blocks esBAF chromatin remodeling in mouse ES cells; Bmi1-luciferase knock-in reporter, 24 h; 100% = twice the neutral-well signal; reporter increase, % at 12.5 µM; 350,000 compounds, 2% hits; AID 602393; in the data active means activation above about 40%; inconclusive means no clear call, values can overlap the other calls;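 further: 0% = median of the plate's neutral control wells and 100% = double that signal; a rise in the Bmi1 reporter signal indicates esBAF inhibition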
# MITF TRPM1 HTS: activators of MITF-driven TRPM1 promoter activity in SK-MEL-5 cells. SK-MEL-5 TRPM1-promoter luciferase, 24 h; % of positive control, neutral wells = 0. activation, % at 12.5 µM. AID 588334. 300,000 compounds, 0.75% hits;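 active means mean activation of at least 80% with every replicate also reaching 80%; inconclusive means mean reaches 80% but some replicate falls short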;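 further: 0% = neutral control wells and 100% = parthenolide positive control wells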
# PAX8 inh HTS: PAX8 transcriptional activity inhibition | 360,000 compounds, 1.2% hits | RMG-I TPO-luciferase reporter, SteadyGlo, 24 h | AID 652154 | inhibition, % at 12.6 µM;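 active means mean replicate inhibition at least 60% with every replicate also reaching 60%; inconclusive means only one of the two criteria is met; inactive means mean below 60% and not all replicates reaching 60%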;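 further: luciferase light reporting Pax8 driven TPO promoter activity; plate controls were median of neutral control wells for no effect and mitoxantrone controls for full effect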
# MITF TRPM1 inh: reduces MITF-dependent TRPM1 promoter luciferase signal | SK-MEL-5 TRPM1 promoter luciferase, 24 h | inhibition, % at 12.5 µM | 330,000 compounds, 0.83% hits | AID 488899;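 active means mean inhibition across replicates of 60% or more, whatever share of single replicates reaches that level; inconclusive means some that reach 60%, reason not given; inactive means mean inhibition across replicates below 60%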
# EWS-Fli inh: EWS/Fli transcriptional activity inhibition. AID 651661. inhibition, % at 12.6 µM. 350,000 compounds, 0.67% hits. A673 NR0B1-luciferase reporter, viability-normalised;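 active means mean inhibition of at least 50% after viability correction, with every replicate also passing that limit; inconclusive means mean reaches 50% but only one of two replicates passes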;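 further: firefly luciferase signal divided by Alamar Blue viability fluorescence both relative to DMSO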
# Wnt bcat act: activators of Wnt/beta-catenin signaling | AID 743398 | 300,000 compounds, 1.2% hits | Wnt/beta-catenin reporter cell assay, activator, plate reader | activation, % at 9.35 µM; in the data active means activation above about 30%, passing the limit was not always enough; inconclusive means no clear call, values can overlap the other calls;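 further: 0% = neutral control wells and 100% = positive control wells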
# * = called active by the depositor; ? = inconclusive; / = no result shown. In the library only some 4% were active in any assay of this set; here they are far more common.
SMILES,esBAF inh,MITF TRPM1 HTS,PAX8 inh HTS,MITF TRPM1 inh,EWS-Fli inh,Wnt bcat act
Clc1ccccc1OCc1nc(-c2ccccn2)no1,0,24,-111,-23,/,39*
CCN1CCCC1CNC(=O)c1ccc2c(c1)NC(=O)/C(=C\c1ccc(C)cc1)S2 (centres undefined),-54,-81,34,81*,/,-4
C=C1C(=O)O[C@H]2[C@H]1[C@H](OC(=O)/C(C)=C\C)C[C@]1(CO1)[C@@H]1[C@H](OC(C)=O)C=C(C)[C@]21O,/,4,16,3,-3,5
C[C@H]1CCCCO[C@@H](CN(C)S(=O)(=O)c2ccccc2)[C@@H](C)CN([C@@H](C)CO)C(=O)c2cc(NC(=O)NC3CCCCC3)ccc2O1,0,/,69*,/,14,/
O=C(Cn1nc(CNc2ccc(Br)cc2)[n+]2c1CCCCC2)c1ccc([N+](=O)[O-])cc1,0,3,71*,1,12,0
CN(C)c1ccc(N=Nc2cccc3ccoc23)cc1,?,60,-114,-53,-59,?
Cc1nn(-c2ccccc2Cl)c(Cl)c1/C=N/Nc1cccc(C(=O)O)c1,/,-67,30,69*,/,/
N#C[C@H]1[C@H](c2ccc(-c3ccc(F)cc3)cc2)[C@H](CO)N1c1nc(-c2ccccc2)cs1,/,/,/,/,5,/
C[C@H](CO)N1C[C@H](C)[C@@H](CN(C)Cc2ccc(C(=O)O)cc2)Oc2ccc(NC(=O)C3CC3)cc2CC1=O,-1,/,/,/,-8,/
CCN1CCN(CCCNC(=O)C2CCCN(c3nc4c(C)cc(C)cc4s3)C2)CC1 (centres undefined),-1,27,-22,-23,-61,-5
C/C(=N/N=C(/C)c1cccs1)c1cccs1,48*,/,-140,-56,-98,15
c1ccc(SCc2cc(-c3ccccc3)no2)cc1,/,94*,-171,-85,-120,12
C[C@@H]1CN([C@@H](C)CO)C(=O)c2cc(NC(=O)Nc3cccc4ccccc34)ccc2O[C@@H](C)CCCCO[C@H]1CN(C)C(=O)Cc1ccccc1,1,/,8,/,7,/
COc1ccc(/C=N/NC(=O)COc2ccccc2-c2ccccc2)cc1,/,-29,74*,31,/,-24
C[C@@H]1CN([C@H](C)CO)C(=O)c2cc(NC(=O)Cc3ccccc3)ccc2O[C@@H](C)CCCCO[C@@H]1CN(C)Cc1ccc(Cl)c(Cl)c1,-4,/,6,/,6,/
CCOC(=O)c1c(C)[nH]c2c1cc(O)c1ccccc12,62*,-1,/,1,-60,20
CCc1nc2oc3ccccc3c(=O)c2c(=O)n1-c1ccccc1,30,35,-69,-37,/,53*
CCCCn1c(SCC(=O)Nc2ccc(OC)cc2)nc2ccc(N3CCOCC3)cc2c1=O,2,/,4,1,/,/
CC(C)c1ccc(NC(=O)N2CCc3ccccc3C2)cc1,/,52,-84,-50,-37,?
O=[N+]([O-])c1ccccc1-c1nc(-c2ccc(Br)o2)no1,/,40,-209,-36,-14,47*
Clc1ccccc1N/N=C/c1ccc2c(c1)OCO2,78*,51,-131,-48,/,/
C[C@H](CO)N1C[C@H](C)[C@H](CN(C)C(=O)c2ccc3c(c2)OCO3)Oc2cc(C#Cc3ccccc3F)ccc2S1(=O)=O,15,/,56,/,19,/
O=C1CCN(C(=O)c2cccs2)c2ccccc21,/,-3,10,6,0,1
C[C@H](CO)N1C[C@H](C)[C@H](CN(C)C(=O)Nc2cccc3ccccc23)Oc2ncc(-c3cc4ccccc4o3)cc2C1=O,10,/,/,/,7,/
Cc1ccc(S(=O)(=O)N(C)C[C@H]2Oc3ncc(-c4ccncc4)cc3C(=O)N([C@@H](C)CO)C[C@@H]2C)cc1,-3,/,/,/,2,/
SMILES,esBAF inh,MITF TRPM1 HTS,PAX8 inh HTS,MITF TRPM1 inh,EWS-Fli inh,Wnt bcat act
C[C@@H]1CN([C@@H](C)CO)C(=O)c2cc(NS(=O)(=O)c3ccccc3)ccc2O[C@@H](C)CCCCO[C@@H]1CN(C)Cc1ccc(C(F)(F)F)cc1,-1,/,106*,/,-9,/
CN(C)C(=O)c1ccc(NC(=O)c2cc(-c3ccco3)nc3ccccc23)cc1,/,7,-8,-7,-1,-2
CO[C@@H]1CN(C)C(=O)c2ccc(NS(C)(=O)=O)cc2OC[C@@H](C)N(C)C[C@@H]1C,-4,/,/,/,7,/
O=Nc1c2nc3ccccc3n(O)c-2c2ccccc12,48*,/,-45,-38,/,40*
O=C(C[C@H]1CC[C@@H]2[C@H](COC[C@@H](O)CN2Cc2ccc3c(c2)OCO3)O1)Nc1ccc(-c2ccccc2)cc1,0,/,52,/,9,/
CCN(CC)c1ccc(/C=N/Nc2nc3ccccc3[nH]2)cc1,-29,-33,81*,37,/,-16
CC[n+]1ccccc1/C=C1\Sc2ccc(C)cc2N1C,-11,-10,42,15,55*,-6
Cc1ccc(NC(=O)c2cc(F)c(F)cc2Cl)nc1,44*,?,-185,-87,-43,16
COc1ccc(N/C=C/C(=O)c2ccc(Cl)cc2)cc1,/,106*,-260,-105,/,/
CCCCCCc1cc2cc(C(=O)NCc3ccccc3)c(=N)oc2cc1O,3,/,14,5,/,-3
C[C@@H]1CCCCO[C@H](CN(C)S(=O)(=O)c2cccs2)[C@@H](C)CN([C@@H](C)CO)C(=O)c2cc(NS(=O)(=O)c3ccc(Cl)cc3)ccc2O1,-1,/,68*,/,6,/
N#C/C(=C/c1ccccc1)C(=O)NCc1ccccc1,1,4,-7,-4,-12,0
CC(C)N(C(=O)COC(=O)c1ccccc1C(=O)c1ccc(Cl)c([N+](=O)[O-])c1)C(C)C,/,-44,36,45,?,-1
C[C@@H]1CN([C@H](C)CO)C(=O)c2cc(C3=CCCC3)cnc2O[C@H]1CN(C)C(=O)C1CCOCC1,-3,/,-11,/,8,/
C[C@@H]1CCCCO[C@H](CN(C)C(=O)Nc2ccc(C(F)(F)F)cc2)[C@H](C)CN([C@@H](C)CO)C(=O)c2cc(NC(=O)NC3CCCCC3)ccc2O1,-2,/,-17,/,0,/
CC(=O)Nc1cccc(-c2cc(NC(C)=O)c3ncc(-c4cccc(C(C)=O)c4)n3c2)c1,11,/,11,/,-2,1
Cc1c(C(=O)Nc2c(F)cccc2F)sc2ncn(CC(=O)N3CCCCC3)c(=O)c12,-5,1,1,2,-5,-2
CC(C)C[C@H]1COCc2cn(nn2)CC[C@H](Cc2ccccc2)C(=O)N1,/,/,-5,/,4,/
O=[N+]([O-])c1ccc(-c2nc3ccc([N+](=O)[O-])cc3[nH]2)cc1,/,7,/,-9,/,/
Cn1c(=N)n(CC(=O)C(C)(C)C)c2ccccc21,51*,29,/,-29,/,-2
COc1ccc(NC(=O)Nc2ccc3c(c2)C(=O)N([C@@H](C)CO)C[C@@H](C)[C@H](CN(C)Cc2ccc(C(F)(F)F)cc2)OCCCC[C@@H](C)O3)cc1,10,/,64*,/,0,/
COc1ccc(CNC(=O)CCCn2nc(C)c([N+](=O)[O-])c2C)cc1OC,/,-2,21,4,-1,38*
CCCCC(=O)NC(c1ccc(N(C)C)cc1)c1ccc2cccnc2c1O (centres undefined),-59,-59,86*,61*,42,2
COc1ccc2c3c(n(C)c2c1)[C@H](CO)N(S(C)(=O)=O)CC31CN(C(=O)C2CCCC2)C1,/,/,4,/,-4,/
C[C@@H]1CCCCO[C@H](CN(C)Cc2ccc(C(F)(F)F)cc2)[C@H](C)CN([C@H](C)CO)C(=O)c2cc(NC(=O)Cc3ccccc3)ccc2O1,-1,/,83*,/,16,/
O=C(C[C@@H]1C=C[C@@H](NC(=O)Nc2ccccc2)[C@H](CO)O1)NCc1ccccn1,4,/,-3,/,-3,/
Cc1noc(C)c1S(=O)(=O)Nc1ccc2c(c1)C(=O)N([C@H](C)CO)C[C@H](C)[C@H](CN(C)S(=O)(=O)c1ccc(F)cc1)OCCCC[C@@H](C)O2,7,/,-4,/,0,/
